Among the test systems are BMX; BRAF; BRSK1; BRSK2; BTK; BUB1; CAMK1B; CAMK1D; CAMK1G; CAMK1; CAMK2A; CAMK2B; CAMK2D; CAMK2G; CAMK4; CAMKK1; CAMKK2; CASK.
What all share (settings): concentration: 1 μM,replicates: in singlicate; n = 1
The next test deals with T1, BRK.
T1 construct: gene PTK6

The test system of another test is T2, CDC2L1.
T2 construct: gene CDK11B

The record followed here is paper PMC5540273 (PLoS ONE, 2017).
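Note: KINOMEscan kinase panel screen.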

Regarding `COc1cccc(OC)c1C(=O)Nc1cccc(-c2nn3ccccc3c2-c2ccnc(Nc3cccc(F)c3)n2)c1` [GSK361065], the “%Inh” value was determined as 21% with BMX; 17% with BRAF; 19% in the test with BRK; 0% in the test with BRSK1; 16% in the test on BRSK2; 0% in the test on BTK. For the same compound, the “%Inh” value amounted to 11% in the test with BUB1; 0% in the test on CAMK1B; 13% in the test on CAMK1D; 0% in the test on CAMK1G; 19% in the test with CAMK1; 27% in the test on CAMK2A. Further, the “%Inh” value with CAMK2B turned out to be 6%; in the test on CAMK2D, 0%; with CAMK2G, 0%; in the test with CAMK4 it was 0%; in the test on CAMKK1 it was 4%; in the test with CAMKK2 it was 0%. Also, the “%Inh” value was determined as 15% with CASK and 0% in the test with CDC2L1.
As to `COc1cc(Nc2nccc(N3CCC(NC(=O)c4cccc(C#N)c4)C3)n2)cc(OC)c1OC` (stereo not shown) [GSK1379751], the “%Inh” value in the test on BMX came out at 0%; in the test on BRAF, 0%; in the test with BRK, 0%; in the test with BRSK1 it was 0%; with BRSK2 it was 100%; in the test with BTK it was 0%. Moreover, the “%Inh” value with BUB1 came out at 61%; in the test with CAMK1B, 22%; with CAMK1D, 0%; in the test on CAMK1G it was 0%; in the test with CAMK1 it was 3%; with CAMK2A, 0%. The “%Inh” value in the test on CAMK2B is given as 0%; in the test on CAMK2D, 0%; in the test on CAMK2G, 17%; in the test on CAMK4 it was 0%; with CAMKK1 it was 0%; in the test on CAMKK2 it was 3%. The “%Inh” value in the test on CASK came to 3%; in the test on CDC2L1, 0%.
`COc1ccc(Nc2nccc(N3CCC(NC(=O)c4cccc(C#N)c4)C3)n2)cc1` (stereo not shown) [GSK1379730]: the “%Inh” value in the test with BMX was 0%; with BRAF it was 0%; with BRK, 8%; in the test with BRSK1 it was 0%; with BRSK2, 0%; with BTK it was 28%. Besides, the “%Inh” value in the test on BUB1 worked out at 53%; in the test with CAMK1B, 13%; in the test with CAMK1D it was 0%; with CAMK1G, 0%; with CAMK1, 0%; with CAMK2A, 0%. Moreover, the “%Inh” value in the test with CAMK2B is reported as 0%; in the test on CAMK2D, 0%; with CAMK2G it was 6%; in the test with CAMK4, 0%; with CAMKK1, 8%; in the test with CAMKK2, 10%. Also, the “%Inh” value in the test with CASK and with CDC2L1 was 0% throughout.
With `CC(=O)Nc1nc2cnc(Nc3cc(NC(=O)c4cccc(CC(C)(C)C#N)c4)ccc3C)nc2s1`, the “%Inh” value in the test with BMX amounted to 9%; in the test on BRAF, 99.9%; in the test on BRK, 0%; with BRSK1, 23%; in the test on BRSK2, 14%; in the test with BTK it was 51%. The “%Inh” value in the test on BUB1 is listed as 30%; in the test with CAMK1B, 0%; in the test with CAMK1D, 8%; in the test on CAMK1G it was 0%; in the test with CAMK1 it was 4%; in the test with CAMK2A it was 0%. Also, the “%Inh” value in the test on CAMK2B was 0%; with CAMK2D, 7%; in the test with CAMK2G, 14%; in the test on CAMK4 it was 0%; in the test with CAMKK1, 21%; in the test with CAMKK2, 11%. The figures for the “%Inh” value with CASK and with CDC2L1 were 0% and 16%, respectively.
For the compound `C[C@@H]1CNc2c(sc3ccc4nc(-c5ccc(O)cc5)ccc4c23)C(=O)N1`, the “%Inh” value in the test on BMX is 14%; with BRAF it was 0%; in the test with BRK, 0%; with BRSK1 it was 48%; with BRSK2 it was 72%; in the test on BTK, 0%. Also, the “%Inh” value in the test with BUB1 is 58%; in the test with CAMK1B it was 13%; in the test with CAMK1D, 0%; with CAMK1G, 16%; in the test with CAMK1, 16%; in the test with CAMK2A, 35%. Further, the “%Inh” value came out at 36% in the test with CAMK2B; 32% in the test on CAMK2D; 23% in the test on CAMK2G; 30% in the test with CAMK4; 40% in the test on CAMKK1; 58% with CAMKK2. Besides, the “%Inh” value with CASK and in the test on CDC2L1 was 0% in each case.
For the compound `O=C(Nc1cccc(Oc2ccc3nccn3n2)c1)Nc1cccc(C(F)(F)F)c1`, the “%Inh” value is 0% in the test with BMX; 88% in the test on BRAF; 0% in the test with BRK; 5% with BRSK1; 13% in the test with BRSK2; 0% in the test with BTK. In addition, the “%Inh” value with BUB1 was 7%; with CAMK1B it was 0%; with CAMK1D it was 12%; with CAMK1G, 0%; in the test on CAMK1 it was 5%; in the test with CAMK2A, 0%. For the same compound, the “%Inh” value with CAMK2B came out at 0%; in the test on CAMK2D it was 0%; in the test with CAMK2G, 0%; in the test on CAMK4, 0%; in the test on CAMKK1 it was 5%; with CAMKK2 it was 0%. Also, the “%Inh” value with CASK is 26%; in the test with CDC2L1, 1%.
For `Cc1nnc(-c2ccc3occ(-c4ccc(S(C)=O)cc4)c3n2)o1` (stereo not shown), the “%Inh” value in the test on BMX, in the test on BRAF, in the test with BRK, in the test on BRSK1, in the test with BRSK2 and with BTK was 0% in each case. Besides, the “%Inh” value in the test with BUB1 came to 0%; with CAMK1B, 0%; in the test with CAMK1D, 17%; in the test on CAMK1G, 3%; in the test on CAMK1, 3%; in the test on CAMK2A, 0%. The “%Inh” value in the test on CAMK2B stood at 0%; in the test on CAMK2D it was 0%; in the test with CAMK2G, 0%; in the test on CAMK4, 0%; with CAMKK1, 6%; in the test on CAMKK2, 11%. The “%Inh” value with CASK and in the test with CDC2L1 was 0% in each case.
Take `O=c1[nH]cc(-c2ccc(O)cc2)c2sc(-c3ccncc3)cc12` [GSK1033723]: the “%Inh” value is 18% in the test on BMX; 1% in the test on BRAF; 7% in the test with BRK; 29% in the test with BRSK1; 0% in the test on BRSK2; 0% with BTK. Further, the “%Inh” value amounted to 15% in the test with BUB1; 0% in the test on CAMK1B; 20% in the test with CAMK1D; 1% in the test with CAMK1G; 6% in the test on CAMK1; 0% in the test with CAMK2A. Further, the “%Inh” value came out at 0% in the test with CAMK2B; 4% in the test on CAMK2D; 29% in the test with CAMK2G; 0% in the test on CAMK4; 15% with CAMKK1; 15% in the test with CAMKK2. Moreover, the “%Inh” value is listed as 15% in the test with CASK and 0% with CDC2L1.
